From PubChem BioAssay
This excerpt belongs to a sample that is enriched for hits.
Methyltransferases – Primary Screen for Target Class Profiling of Small Molecule Inhibitors of Methyltransferases; AID 1745853, 2022; purified enzyme, MTase-Glo SAH luminescence; stronger effect = lower value; calls only at 40 µM; hit rate 3.9% among 25,000; call rule not given here
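Each enzyme was reacted with SAM and its substrate, with compounds tested once at 40 uM; SAH formed was read by MTase-Glo luminescence.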
* marks the source's active call; other numbers are inactive results; ! = not confirmed by another sample. % is set by controls: 0 for no effect and ±100 for the full control effect.

For Cc1ccccc1C1c2cccn2-c2ccccc2CN1C(=O)Nc1cccc(Br)c1 (stereo not given) the results were Methyltransferases inactive.
`CC1CCCC(O)CCC/C=C/c2cc(O)cc(O)c2C(=O)O1` (stereo not given) gave Methyltransferases inactive.
For Cc1cc(C)cc(NC(=O)N2Cc3ccccc3-n3cccc3C2C)c1 (stereo not given) the results were Methyltransferases inactive.
For CCC1c2cccn2-c2ccccc2CN1C(=O)Nc1cccc(OC)c1 (stereo not given) the results were Methyltransferases inactive.
For O=C(NCCc1ccccc1)N1Cc2ccccc2-n2cccc2C1c1ccc(F)cc1 (stereo not given) the results were Methyltransferases inactive.
`COc1ccc(C2c3cccn3-c3ccccc3CN2C(=O)Nc2ccc(OC)c(OC)c2)cc1` (stereo not given) gave Methyltransferases inactive.
COc1cc(NC(=O)N2Cc3ccccc3-n3cccc3C2c2ccc(C)cc2)cc(OC)c1 (stereo not given) was read as Methyltransferases inactive.
For COc1ccc(NC(=O)N2Cc3ccccc3-n3cccc3C2C)cc1 (stereo not given) the results were Methyltransferases inactive.
Cc1ccc(NC(=O)N2Cc3ccccc3-n3cccc3C2c2cccs2)cc1C (stereo not given) was read as Methyltransferases inactive.
Screening Cc1ccc(NC(=O)N2Cc3ccccc3-n3cccc3C2c2ccccc2)cc1F (stereo not given) returned Methyltransferases inactive.
CSc1ccc(C2c3cccn3-c3ccccc3CN2C(=O)Nc2ccccc2)cc1 (stereo not given) was read as Methyltransferases inactive.
For COC(=O)CCNC(=O)N1Cc2ccccc2-n2cccc2C1c1ccc(C(C)C)cc1 (stereo not given) the results were Methyltransferases inactive.
For COc1cc(OC)c(NC(=O)N2Cc3ccccc3-n3cccc3C2c2cccs2)cc1Cl (stereo not given) the results were Methyltransferases inactive.
`FC(F)(F)CN1C2CCC1CN(c1nnc(Cl)c3ccccc13)C2` gave Methyltransferases inactive.
COc1ccc(C2c3cccn3-c3ccccc3CN2C(=O)NCCc2ccccc2)cc1 (stereo not given) was read as Methyltransferases inactive.
For CCCCN1[C@@H]2CC[C@H]1CC(OC(c1ccc(F)cc1)c1ccc(F)cc1)C2 (stereo not given in full) the results were Methyltransferases active.
`CCCN(CCC)C1CCc2cccc(O)c2C1` (stereo not given) gave Methyltransferases inactive.
CCOC(=O)CNC(=O)N1Cc2ccccc2-n2cccc2C1c1ccc(SC)cc1 (stereo not given) was read as Methyltransferases inactive.
Screening COCCCNC(=O)N1Cc2ccccc2-n2cccc2C1c1ccc(C(C)C)cc1 (stereo not given) returned Methyltransferases inactive.
For CCCN1CCO[C@@H]2c3cc(O)ccc3OC[C@H]21 the results were Methyltransferases inactive.
For Cc1ccc(NC(=O)N2Cc3ccccc3-n3cccc3C2C)cc1Cl (stereo not given) the results were Methyltransferases inactive.
For COC(=O)c1ccccc1NC(=O)N1Cc2ccccc2-n2cccc2C1c1ccc(C)cc1 (stereo not given) the results were Methyltransferases inactive.
Screening CCOc1ccc(C2c3cccn3-c3ccccc3CN2C(=O)Nc2ccc(Cl)cc2)cc1 (stereo not given) returned Methyltransferases inactive.
For Cc1ccccc1C1c2cccn2-c2ccccc2CN1C(=O)NCc1ccc(F)cc1 (stereo not given) the results were Methyltransferases inactive.
Cc1ccc(CNC(=O)N2Cc3ccccc3-n3cccc3C2c2ccccc2)cc1 (stereo not given) was read as Methyltransferases inactive.
Screening COc1ccc2c(c[n+](C)c3c4cc5c(cc4ccc23)OCO5)c1OC returned Methyltransferases active.
`Cc1ccc(NC(=O)N2Cc3ccccc3-n3cccc3C2C(C)C)cc1` (stereo not given) gave Methyltransferases inactive.
NC(Cc1cc(O)c(O)cc1O)C(=O)O (stereo not given) was read as Methyltransferases active.
CC1c2cccn2-c2ccccc2CN1C(=O)Nc1cccc(Br)c1 (stereo not given) was read as Methyltransferases inactive.
Screening CSc1ccc(C2c3cccn3-c3ccccc3CN2C(=O)Nc2cccc(C)c2C)cc1 (stereo not given) returned Methyltransferases inactive.
`COc1ccc(NC(=O)N2Cc3ccccc3-n3cccc3C2c2cccc(C)c2)c(OC)c1` (stereo not given) gave Methyltransferases inactive.
CCC(CC)c1cc([C@H]2CN3CC[C@H]2C[C@@H]3CNC(=O)C2CCC2)nc(-c2ccncc2)n1 was read as Methyltransferases inactive.
For COc1ccc(OC)c(NC(=O)N2Cc3ccccc3-n3cccc3C2c2ccc(F)cc2)c1 (stereo not given) the results were Methyltransferases inactive.
COc1ccc(NC(=O)N2Cc3ccccc3-n3cccc3C2c2ccccc2Cl)c(OC)c1 (stereo not given) was read as Methyltransferases inactive.
COCCCNC(=O)N1Cc2ccccc2-n2cccc2C1c1ccccc1 (stereo not given) was read as Methyltransferases inactive.
`CN(N=O)c1cc(O)ccc1O` gave Methyltransferases active.
`Cc1cccc(C2c3cccn3-c3ccccc3CN2C(=O)Nc2cc(Cl)ccc2C)c1` (stereo not given) gave Methyltransferases inactive.
For COc1cc(N2CCN(C)CC2)ccc1N the results were Methyltransferases active.
For Cn1nc(-c2cccs2)cc1[C@H]1CN2CC[C@H]1C[C@@H]2CNC(=O)C1CCCCC1 the results were Methyltransferases inactive.
`Cc1ccc(NC(=O)N2Cc3ccccc3-n3cccc3C2c2ccccc2C)cc1Cl` (stereo not given) gave Methyltransferases inactive.
For N#C/C(=C/c1ccc(O)c(O)c1)C(N)=S the results were Methyltransferases active!.
Screening O=C1NC(=O)c2c1c1c3ccccc3[nH]c1c1[nH]c3ccccc3c21 returned Methyltransferases active.
CNc1ccc2oc(C[C@H]3O[C@@]4(CC[C@H]3C)O[C@H]([C@H](C)C(=O)c3ccc[nH]3)[C@H](C)C[C@H]4C)nc2c1C(=O)O was read as Methyltransferases active.
CCc1ccc(NC(=O)N2Cc3ccccc3-n3cccc3C2CC)cc1 (stereo not given) was read as Methyltransferases inactive.
For CCC1c2cccn2-c2ccccc2CN1C(=O)Nc1ccccc1Br (stereo not given) the results were Methyltransferases inactive.
For CCOC(=O)c1ccccc1NC(=O)N1Cc2ccccc2-n2cccc2C1c1cc(F)cc(F)c1 (stereo not given) the results were Methyltransferases inactive.
`Cc1o[nH]c(=O)c1CC(N)C(=O)O` (stereo not given) gave Methyltransferases inactive.
For N[C@@H](Cn1oc(=O)[nH]c1=O)C(=O)O the results were Methyltransferases inactive.
`Cc1ccc(NC(=O)N2Cc3ccccc3-n3cccc3C2c2ccccc2C)c(C)c1` (stereo not given) gave Methyltransferases inactive.
CCCN1CCc2cccc3c2[C@H]1Cc1ccc(O)c(O)c1-3 was read as Methyltransferases active.
Screening COc1ccc(-c2cc([C@H]3CN4CC[C@H]3C[C@@H]4COC(=O)NC3CCCCC3)nc(C)n2)cc1 returned Methyltransferases inactive.
For Cc1cccc(C2c3cccn3-c3ccccc3CN2C(=O)NCc2ccc(F)cc2)c1 (stereo not given) the results were Methyltransferases inactive.
